Assay results reported in PubChem BioAssay (Tox21).
Values without a mark were called inactive. Results filed as inconclusive are left out. A call without a number means that no potency is given here. Active and inactive are the calls of the source. Calls follow the shape of the dose curve; as a rule, active = well fitted curve in the direction sought with a large enough effect in the repeat runs; inconclusive = weak or mixed curves; inactive = no such curve, though single readings can be large; an effect the other way counts as inactive or inconclusive.

Legend:
[1] = Caspase-3/7 induction in HepG2 cells by small molecules, qHTS assay (AID 1346978); also: nearly all actives have a fitted effect of over 15% in size
How it was run: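 Wild-type HepG2 cells (2,000/well) were settled 5 h at 37 C, 5% CO2, then exposed to compounds in DMSO for 17 h. Caspase-3/7 activity was read by luminescence 30 min after adding Caspase-Glo 3/7 reagent at room temperature.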

[2] = Caspase-3/7 induction in CHO-K1 cells by small molecules, qHTS cell viability counter screen (AID 1346979); also: nearly all actives have a fitted effect of over 35% in size; also: potency is read from the fitted curve at half-maximal effect
How it was run: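 CHO-K1 wt, 1,500 cells/well; 5hr pre-incubation 37C/5% CO2; compound pin transfer (DMSO); 16hr exposure; CellTiter-Fluor added, 1hr, fluorescence read.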

[3] = Caspase-3/7 induction in CHO-K1 cells by small molecules, qHTS assay (AID 1346980); also: nearly all actives have a fitted effect of over 15% in size
How it was run: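 Wild-type cells were seeded at 1,500 per well and settled 5 hr at 37 C, 5% CO2, then exposed to DMSO-dissolved compounds for 17 hr. Caspase-Glo 3/7 reagent was added, and luminescence was read after 30min at room temperature.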

[4] = biological target: Nuclear receptor subfamily 1 group I member 2 (Homo sapiens) (UniProt O75469); assay: Human pregnane X receptor (PXR) small molecule agonists, qHTS assay (AID 1346982); also: nearly all actives have a fitted effect of over 35% in size; also: potency is read from the fitted curve at half-maximal effect
Chain of Nuclear receptor subfamily 1 group I member 2 (Homo sapiens) (O75469 whole entry, looked up): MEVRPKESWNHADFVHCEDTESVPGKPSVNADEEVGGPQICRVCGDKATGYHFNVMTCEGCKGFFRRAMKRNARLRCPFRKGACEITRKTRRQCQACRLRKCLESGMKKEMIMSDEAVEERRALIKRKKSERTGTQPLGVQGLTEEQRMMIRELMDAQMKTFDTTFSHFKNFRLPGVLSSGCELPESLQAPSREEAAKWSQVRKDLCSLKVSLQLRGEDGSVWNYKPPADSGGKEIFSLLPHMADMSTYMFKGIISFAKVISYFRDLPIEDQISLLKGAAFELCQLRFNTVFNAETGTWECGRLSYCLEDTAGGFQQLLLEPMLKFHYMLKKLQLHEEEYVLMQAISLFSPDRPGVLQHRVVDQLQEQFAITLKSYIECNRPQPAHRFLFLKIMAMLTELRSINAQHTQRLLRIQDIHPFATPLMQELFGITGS
How it was run: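 Cells: HepG2 stably carrying PXR-Luc. Medium held 5% charcoal-stripped FBS. Compounds in DMSO added after 5 hr plating, incubated 24 hr, then luminescence quantified with ONE-Glo.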

[5] = biological target: Cytochrome P450 2D6 (Homo sapiens) (UniProt P10635); assay: Cytochrome P450 Family 2 Subfamily D Member 6 (CYP2D6) small molecule antagonists: luciferase reporter qHTS assay (AID 1671196); also: nearly all actives have a fitted effect of over 50% in size; also: potency is read from the fitted curve at half-maximal effect
Chain of Cytochrome P450 2D6 (Homo sapiens) (P10635 whole entry, looked up): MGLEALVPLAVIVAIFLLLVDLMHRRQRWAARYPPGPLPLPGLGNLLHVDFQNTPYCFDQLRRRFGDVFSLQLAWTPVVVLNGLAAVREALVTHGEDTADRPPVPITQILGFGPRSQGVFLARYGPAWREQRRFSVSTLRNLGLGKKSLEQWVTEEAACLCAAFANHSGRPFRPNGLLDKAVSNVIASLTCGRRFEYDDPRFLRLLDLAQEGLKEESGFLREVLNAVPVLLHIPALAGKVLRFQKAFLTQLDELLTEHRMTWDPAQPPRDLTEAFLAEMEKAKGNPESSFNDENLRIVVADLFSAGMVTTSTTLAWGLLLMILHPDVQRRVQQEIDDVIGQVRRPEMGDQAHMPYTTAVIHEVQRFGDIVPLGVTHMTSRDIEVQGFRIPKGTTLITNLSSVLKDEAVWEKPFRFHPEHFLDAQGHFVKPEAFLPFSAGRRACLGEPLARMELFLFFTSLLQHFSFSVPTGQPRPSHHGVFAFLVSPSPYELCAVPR
How it was run: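 Enzyme and proluciferin substrate were first combined with test chemical for 10 min at room temperature. Adding NADPH regeneration solution started a 1 h reaction, stopped with luciferin detection reagent and read by luminescence 20 min later.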

[6] = biological target: Cytochrome P450 3A4 (Homo sapiens) (UniProt P08684); assay: Cytochrome P450 Family 3 Subfamily A Member 4 (CYP3A4) small molecule antagonists: luciferase reporter qHTS assay (AID 1671201); also: nearly all actives have a fitted effect of over 50% in size; also: potency is read from the fitted curve at half-maximal effect
Chain of Cytochrome P450 3A4 (Homo sapiens) (P08684 whole entry, looked up): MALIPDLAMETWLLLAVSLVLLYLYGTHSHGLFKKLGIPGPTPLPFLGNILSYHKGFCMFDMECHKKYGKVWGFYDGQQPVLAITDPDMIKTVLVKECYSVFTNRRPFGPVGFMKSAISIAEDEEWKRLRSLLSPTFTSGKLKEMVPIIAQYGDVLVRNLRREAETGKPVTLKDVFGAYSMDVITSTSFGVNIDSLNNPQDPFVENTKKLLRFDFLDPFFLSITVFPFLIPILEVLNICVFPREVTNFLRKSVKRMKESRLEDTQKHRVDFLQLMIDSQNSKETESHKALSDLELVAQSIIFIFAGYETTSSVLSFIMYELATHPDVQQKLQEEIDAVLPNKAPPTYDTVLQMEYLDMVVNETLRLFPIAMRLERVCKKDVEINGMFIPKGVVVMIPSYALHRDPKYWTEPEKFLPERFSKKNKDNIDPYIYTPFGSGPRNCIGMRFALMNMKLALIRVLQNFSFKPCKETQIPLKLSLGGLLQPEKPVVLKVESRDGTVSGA
How it was run: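 Luminescent readout (RLU) proportional to CYP3A4 activity, from luciferin generated off a proluciferin substrate. Enzyme–substrate mix plus compound 10 min at room temp, NADPH regeneration 1 h, detection reagent 20 min.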

[7] = biological target: Cytochrome P450 2C19 (Homo sapiens) (UniProt P33261); assay: Cytochrome P450 Family 2 Subfamily C Member 19 (CYP2C19) small molecule antagonists: luciferase reporter qHTS assay (AID 1671197); also: nearly all actives have a fitted effect of over 65% in size; also: potency is read from the fitted curve at half-maximal effect
Chain of Cytochrome P450 2C19 (Homo sapiens) (P33261 whole entry, looked up): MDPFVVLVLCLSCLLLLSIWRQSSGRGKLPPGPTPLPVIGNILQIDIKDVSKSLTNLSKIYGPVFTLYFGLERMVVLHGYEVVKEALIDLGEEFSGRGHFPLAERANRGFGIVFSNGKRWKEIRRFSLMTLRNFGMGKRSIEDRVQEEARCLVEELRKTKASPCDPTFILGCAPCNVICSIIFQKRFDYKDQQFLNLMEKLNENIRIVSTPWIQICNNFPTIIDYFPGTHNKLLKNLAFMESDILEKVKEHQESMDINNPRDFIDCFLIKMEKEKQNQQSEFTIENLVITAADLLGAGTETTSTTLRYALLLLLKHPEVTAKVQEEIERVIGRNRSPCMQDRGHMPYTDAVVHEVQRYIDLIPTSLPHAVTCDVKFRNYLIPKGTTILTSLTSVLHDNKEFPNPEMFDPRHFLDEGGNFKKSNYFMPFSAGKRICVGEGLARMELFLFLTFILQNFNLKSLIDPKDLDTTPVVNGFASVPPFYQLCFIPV
How it was run: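 P450-Glo CYP2C19 screening system; proluciferin substrate; DMSO compound stocks; 10 min RT preincubation; NADPH regeneration, 1 h at 37C; luciferin detection reagent, 20 min RT; luminescence as RLU.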

[8] = biological target: Cytochrome P450 2C9 (Homo sapiens) (UniProt P11712); assay: Cytochrome P450 Family 2 Subfamily C Member 9 (CYP2C9) small molecule antagonists: luciferase reporter qHTS assay (AID 1671198); also: nearly all actives have a fitted effect of over 50% in size; also: potency is read from the fitted curve at half-maximal effect
Chain of Cytochrome P450 2C9 (Homo sapiens) (P11712 whole entry, looked up): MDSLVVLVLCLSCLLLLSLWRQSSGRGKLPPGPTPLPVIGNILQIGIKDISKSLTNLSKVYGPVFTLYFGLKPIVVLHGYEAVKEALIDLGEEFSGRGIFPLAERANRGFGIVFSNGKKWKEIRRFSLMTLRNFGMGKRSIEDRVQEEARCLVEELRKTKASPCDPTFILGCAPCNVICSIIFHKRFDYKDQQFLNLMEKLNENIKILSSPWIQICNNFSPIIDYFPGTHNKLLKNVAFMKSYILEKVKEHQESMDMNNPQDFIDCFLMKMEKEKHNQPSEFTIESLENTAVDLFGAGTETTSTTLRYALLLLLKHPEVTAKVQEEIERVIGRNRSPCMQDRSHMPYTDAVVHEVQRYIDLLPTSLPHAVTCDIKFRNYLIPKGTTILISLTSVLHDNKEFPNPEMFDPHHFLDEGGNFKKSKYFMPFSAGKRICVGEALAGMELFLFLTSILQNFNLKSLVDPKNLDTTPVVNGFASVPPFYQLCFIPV
How it was run: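 CYP2C9 activity was measured with a P450-Glo proluciferin substrate. Enzyme–substrate mix was held with compound for 10 min at room temperature, then NADPH regeneration solution was added for 1 h at 37C. Luciferin product was read as luminescence.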

[9] = biological target: Voltage-gated inwardly rectifying potassium channel KCNH2 (Homo sapiens) (UniProt Q12809); assay: Human Ether-a-go-go-Related Gene (hERG) channel small molecule antagonists: fluorescence cell-based qHTS assay (AID 1671200); also: nearly all actives have a fitted effect of over 50% in size; also: potency is read from the fitted curve at half-maximal effect
Chain of Voltage-gated inwardly rectifying potassium channel KCNH2 (Homo sapiens) (Q12809 whole entry, looked up): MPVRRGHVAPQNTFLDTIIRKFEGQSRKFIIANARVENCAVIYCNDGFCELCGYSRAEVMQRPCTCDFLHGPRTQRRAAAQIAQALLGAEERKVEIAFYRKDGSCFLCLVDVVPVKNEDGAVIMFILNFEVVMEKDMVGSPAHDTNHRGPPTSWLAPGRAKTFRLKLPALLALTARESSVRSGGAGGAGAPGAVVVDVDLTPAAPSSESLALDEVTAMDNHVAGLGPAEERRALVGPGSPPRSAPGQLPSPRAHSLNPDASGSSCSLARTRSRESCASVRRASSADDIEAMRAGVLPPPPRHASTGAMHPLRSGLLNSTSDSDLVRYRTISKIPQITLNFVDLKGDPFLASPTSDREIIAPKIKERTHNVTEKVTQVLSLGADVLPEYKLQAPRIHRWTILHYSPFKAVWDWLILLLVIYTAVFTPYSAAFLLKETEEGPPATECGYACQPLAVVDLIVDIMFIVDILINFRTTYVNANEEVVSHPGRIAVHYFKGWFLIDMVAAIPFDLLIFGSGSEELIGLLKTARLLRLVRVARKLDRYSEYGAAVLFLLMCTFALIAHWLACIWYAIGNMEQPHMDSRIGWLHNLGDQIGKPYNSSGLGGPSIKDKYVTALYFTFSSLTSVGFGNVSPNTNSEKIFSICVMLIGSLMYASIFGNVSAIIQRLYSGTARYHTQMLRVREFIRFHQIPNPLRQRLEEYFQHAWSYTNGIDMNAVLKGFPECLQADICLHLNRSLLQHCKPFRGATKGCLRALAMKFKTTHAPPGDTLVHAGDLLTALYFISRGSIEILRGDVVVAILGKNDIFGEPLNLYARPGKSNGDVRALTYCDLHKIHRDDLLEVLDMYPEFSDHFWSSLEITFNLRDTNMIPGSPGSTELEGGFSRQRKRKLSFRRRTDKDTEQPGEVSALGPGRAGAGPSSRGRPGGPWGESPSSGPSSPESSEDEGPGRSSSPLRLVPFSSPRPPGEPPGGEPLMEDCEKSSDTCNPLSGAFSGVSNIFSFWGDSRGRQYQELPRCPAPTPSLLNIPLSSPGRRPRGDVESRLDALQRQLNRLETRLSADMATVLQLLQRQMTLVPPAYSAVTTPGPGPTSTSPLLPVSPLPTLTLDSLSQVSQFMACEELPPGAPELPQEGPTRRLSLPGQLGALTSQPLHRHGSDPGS
How it was run: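 Read-out: thallium influx as a surrogate for potassium, tracked as fluorescence (480 nm ex/540 nm em) every second for 2 min after Stimulus Buffer addition in dye-loaded hERG-U2OS cells.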

[10] = Caspase-3/7 induction in HepG2 cells by small molecules, qHTS cell viability counter screen (AID 1346981); also: nearly all actives have a fitted effect of over 30% in size; also: potency is read from the fitted curve at half-maximal effect
How it was run: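 Cell viability is measured as a cytotoxicity counter screen alongside the Caspase-Glo 3/7 readout in identical wells. Wild-type HepG2 cells are treated with test compounds for 16 hr at 37 C before CellTiter-Fluor addition and a 1-hr incubation.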

[11] = biological target: Cytochrome P450 1A2 (Homo sapiens) (UniProt P05177); assay: Cytochrome P450 Family 1 Subfamily A Member 2 (CYP1A2) small molecule antagonists: luciferase reporter qHTS assay (AID 1671199); also: nearly all actives have a fitted effect of over 50% in size; also: potency is read from the fitted curve at half-maximal effect
Chain of Cytochrome P450 1A2 (Homo sapiens) (P05177 whole entry, looked up): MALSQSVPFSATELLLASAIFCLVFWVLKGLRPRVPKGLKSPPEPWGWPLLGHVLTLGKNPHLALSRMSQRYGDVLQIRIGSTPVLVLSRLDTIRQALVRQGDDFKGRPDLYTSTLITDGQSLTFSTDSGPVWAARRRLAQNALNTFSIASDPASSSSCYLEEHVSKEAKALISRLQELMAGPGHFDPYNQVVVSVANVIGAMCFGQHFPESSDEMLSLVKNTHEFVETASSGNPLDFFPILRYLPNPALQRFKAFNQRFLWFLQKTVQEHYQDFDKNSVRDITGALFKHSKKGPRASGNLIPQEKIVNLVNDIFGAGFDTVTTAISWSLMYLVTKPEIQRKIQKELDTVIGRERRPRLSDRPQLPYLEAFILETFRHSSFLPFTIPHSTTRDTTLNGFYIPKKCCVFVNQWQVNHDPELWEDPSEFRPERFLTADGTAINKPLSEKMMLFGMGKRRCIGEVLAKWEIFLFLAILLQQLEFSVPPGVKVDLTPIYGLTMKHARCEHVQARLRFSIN
How it was run: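 Compounds were incubated with CYP1A2 and a luminogenic proluciferin substrate for 10 min at room temperature before the reaction was started with NADPH regeneration solution. After 1 h, detection reagent was added and light output, proportional to CYP activity, was recorded.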

[12] = biological target: Nuclear receptor subfamily 1 group I member 2 (Rattus norvegicus) (UniProt Q9R1A7); assay: Rat pregnane X receptor (rPXR) activation by small molecules, qHTS assay (AID 1346983); conditions: rPXR luciferase reporter cells, One-Glo luminescence, 24 h; max activation: active compounds read high; also: nearly all actives have a fitted effect of over 20% in size
Chain of Nuclear receptor subfamily 1 group I member 2 (Rattus norvegicus) (Q9R1A7 whole entry, looked up): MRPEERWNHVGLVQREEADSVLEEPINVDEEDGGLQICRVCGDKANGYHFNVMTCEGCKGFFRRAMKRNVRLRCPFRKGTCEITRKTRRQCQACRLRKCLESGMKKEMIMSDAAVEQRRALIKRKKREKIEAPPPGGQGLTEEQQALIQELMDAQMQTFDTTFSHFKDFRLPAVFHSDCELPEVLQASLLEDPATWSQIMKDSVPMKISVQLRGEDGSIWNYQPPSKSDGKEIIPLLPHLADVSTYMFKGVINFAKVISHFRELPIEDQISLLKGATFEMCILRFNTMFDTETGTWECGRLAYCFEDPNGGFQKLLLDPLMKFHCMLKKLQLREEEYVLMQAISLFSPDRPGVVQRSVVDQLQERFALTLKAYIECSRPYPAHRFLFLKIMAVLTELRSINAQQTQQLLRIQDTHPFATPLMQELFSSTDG
How it was run: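 Cell-based rPXR luciferase reporter assay, 2,000 cells per well, rested 5hr at 37 C before compound addition in DMSO, then 24 hr at 37 C. One-Glo reagent was added and luminescence read after 30 min at room temperature.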

[13] = biological target: Nuclear receptor subfamily 1 group I member 2 (Homo sapiens) (UniProt O75469); assay: CYP3A4 induction through human pregnane X receptor (PXR) by small molecules, qHTS assay (AID 1346984); also: nearly all actives have a fitted effect of over 40% in size
How it was run: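 Quantitative HTS in DPX-2 cells, i.e. HepG2 transfected with PXR response element and CYP3A4-promoter luciferase. Compounds in DMSO incubated 24hr at 37C; then P450-Glo CYP3A4 substrate, 3uM final, 3hr; One-Glo luminescence.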

[14] = biological target: Nuclear receptor subfamily 1 group I member 2 (Homo sapiens) (UniProt O75469); assay: Human pregnane X receptor (PXR) activation by small molecules, qHTS assay (AID 1346985); also: nearly all actives have a fitted effect of over 40% in size
How it was run: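 DPX-2 cells (HepG2 co-transfected with a PXR response element and a CYP3A4-promoter luciferase construct) were seeded at 2,000 per well, rested 5 hr at 37C, then exposed to DMSO-dissolved compounds for 24 hr. Activation was read as luciferase luminescence.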

CCc1c(C(=O)NN2CCCCC2)nn(-c2ccc(Cl)cc2Cl)c1-c1ccc(Br)cc1
Potency [1]: inactive | Potency [2]: 27.3 µM (active) | Potency [3]: inactive | Potency [4]: 48.6 µM (active) | Potency [5]: inactive | Potency [6]: inactive

CN(C)c1ccc(C(c2ccccc2)c2ccc(N(C)C)cc2)cc1
Potency [1]: inactive | Potency [2]: 1.09 µM (active) | Potency [3]: inactive | Potency [4]: 21.7 µM (active) | Potency [5]: 31.7 µM (active) | Potency [7]: 1.59 µM (active) | Potency [8]: 1.42 µM (active) | Potency [9]: inactive | Potency [6]: 4.48 µM (active)

CCCCCCCCCOS(=O)(=O)O
Potency [1]: inactive | Potency [2]: inactive | Potency [3]: inactive | Potency [10]: inactive | Potency [4]: inactive | Potency [5]: inactive | Potency [7]: 79.6 µM (active) | Potency [9]: inactive | Potency [6]: inactive

CN(C)CCOC(c1ccccc1)c1ccc(Br)cc1 (centres undefined)
Potency [1]: inactive | Potency [2]: inactive | Potency [4]: inactive | Potency [5]: 1.55 µM (active) | Potency [7]: 13.8 µM (active) | Potency [11]: 17.4 µM (active) | Potency [9]: 3.38 µM (active) | Potency [6]: inactive

CN1CCN(C(c2ccccc2)c2ccccc2)CC1
Potency [1]: inactive | Potency [2]: inactive | Potency [10]: inactive | Potency [4]: inactive | max activation [12]: -2.77% | Potency [13]: inactive | Potency [14]: inactive | Potency [5]: 4.9 µM (active) | Potency [7]: inactive | Potency [8]: inactive | Potency [11]: inactive | Potency [9]: inactive | Potency [6]: inactive

CN(C)c1ccc(CCO)cc1
Potency [1]: inactive | Potency [2]: inactive | Potency [3]: inactive | Potency [10]: inactive | Potency [4]: inactive | Potency [7]: 28.1 µM (active) | Potency [8]: 19.9 µM (active) | Potency [11]: 35.4 µM (active) | Potency [9]: inactive | Potency [6]: inactive

CC(C)(C)OCC1CO1 (centres undefined)
Potency [1]: inactive | Potency [2]: inactive | Potency [10]: inactive | Potency [4]: inactive | Potency [5]: inactive | Potency [7]: inactive | Potency [11]: inactive | Potency [9]: inactive | Potency [6]: inactive

CCCCCCOC(=O)NC(=N)c1ccc(NCc2nc3cc(C(=O)N(CCC(=O)OCC)c4ccccn4)ccc3n2C)cc1
Potency [1]: inactive | Potency [2]: 29.8 µM (active) | Potency [3]: inactive | Potency [4]: 11.9 µM (active) | Potency [7]: 2.19 µM (active) | Potency [11]: inactive | Potency [9]: 0.601 µM (active)

O=C(OCCCCCCOC(=O)c1ccccc1)c1ccccc1
Potency [1]: inactive | Potency [2]: inactive | Potency [3]: inactive | Potency [10]: inactive | Potency [4]: inactive | Potency [11]: 3.17 µM (active) | Potency [9]: inactive | Potency [6]: inactive

CCN(CC)CCOC(=O)C(Cc1cccc2ccccc12)CC1CCCO1 (centres undefined)
Potency [1]: inactive | Potency [2]: inactive | Potency [3]: inactive | Potency [10]: inactive | max activation [12]: 10.4% | Potency [9]: 9.52 µM (active)

COC(=O)c1ccc(I)cc1S(=O)(=O)NC(=O)Nc1nc(C)nc(OC)n1
Potency [1]: inactive | Potency [2]: inactive | Potency [3]: inactive | Potency [10]: inactive | Potency [4]: inactive | Potency [5]: inactive | Potency [7]: inactive | Potency [9]: inactive | Potency [6]: inactive

CC[N+]1(CC)CCC(=C(c2ccccc2)c2ccccc2)C1C (centres undefined)
Potency [1]: inactive | Potency [2]: inactive | Potency [3]: inactive | Potency [10]: inactive | Potency [4]: inactive | Potency [5]: 1.74 µM (active) | Potency [7]: inactive | Potency [8]: inactive | Potency [6]: inactive

C#Cc1cccc(Nc2ncnc3cc(OCCOC)c(OCCOC)cc23)c1
Potency [1]: inactive | Potency [2]: 6.68 µM (active) | Potency [3]: inactive | Potency [4]: 7.5 µM (active) | max activation [12]: -7.82% | Potency [13]: inactive | Potency [7]: inactive | Potency [11]: inactive | Potency [9]: inactive

C=C(C)C(=O)OCCO
Potency [1]: inactive | Potency [2]: inactive | Potency [10]: inactive | Potency [5]: inactive | Potency [8]: inactive | Potency [11]: inactive | Potency [9]: inactive | Potency [6]: inactive

CC(=O)NO
Potency [1]: inactive | Potency [2]: inactive | Potency [3]: inactive | Potency [10]: inactive | max activation [12]: -0.0404% | Potency [13]: inactive | Potency [14]: inactive | Potency [7]: inactive | Potency [8]: inactive | Potency [11]: inactive | Potency [9]: inactive | Potency [6]: inactive

CCC(C)O (centres undefined)
Potency [1]: inactive | Potency [2]: inactive | Potency [3]: inactive | Potency [10]: inactive | Potency [9]: inactive

S=C([S-])NCCNC(=S)[S-].[Mn+2]
Potency [1]: inactive | Potency [2]: inactive | Potency [10]: inactive | Potency [4]: 30.6 µM (active) | Potency [7]: 17.8 µM (active) | Potency [8]: 11.2 µM (active) | Potency [11]: 25.2 µM (active) | Potency [9]: inactive

CC(C)(CO)[N+](=O)[O-]
Potency [1]: inactive | Potency [2]: inactive | Potency [3]: inactive | Potency [10]: inactive | Potency [4]: inactive | Potency [5]: inactive | Potency [7]: inactive | Potency [8]: inactive | Potency [9]: inactive | Potency [6]: inactive

CCc1cc(C2=C(C(=O)O)N(c3ccccc3C(F)(F)F)S(=O)(=O)c3ccccc32)cc2c1OCO2
Potency [1]: inactive | Potency [2]: 30.3 µM (active) | Potency [3]: inactive | Potency [10]: 15.2 µM (active) | Potency [4]: inactive | Potency [7]: 78.7 µM (active) | Potency [8]: 11.1 µM (active) | Potency [9]: inactive | Potency [6]: 2.79 µM (active)

C=C1C(=C/C=C2\CCC[C@]3(C)[C@@H]([C@H](C)/C=C/[C@@H](O)C4CC4)CC[C@@H]23)C[C@@H](O)C[C@@H]1O
Potency [1]: inactive | Potency [2]: 18.8 µM (active) | Potency [3]: inactive | Potency [4]: 16.8 µM (active) | max activation [12]: 5.08% | Potency [13]: inactive | Potency [14]: inactive | Potency [7]: 7.76 µM (active) | Potency [8]: 15.5 µM (active) | Potency [9]: inactive | Potency [6]: inactive

c1ccc(CNCCNCc2ccccc2)cc1
Potency [1]: inactive | Potency [3]: inactive | Potency [10]: inactive | Potency [4]: inactive | max activation [12]: -3.63% | Potency [13]: inactive | Potency [14]: inactive | Potency [7]: 7.76 µM (active) | Potency [8]: inactive
